# Assay results: PubChem BioAssay AID1345085 (National Center for Advancing Translational Sciences (NCATS), 2018)
# Records with an inconclusive call do not appear. Active and inactive are the calls of the source. The call rests on the fitted dose curve; in most records, active means well fitted cell-killing curve with a large enough effect; inconclusive means small, poorly fitted or top-dose-only effect, or effect the other way; inactive means no such curve, though single readings can be large or run the other way. *1 amine or outer side, *2 acyl side, *3 side chain or, on linkers, in order; H or OH if unused. Where a SMILES comes first, the peptide text is derived from it. Bridges are numbered along the chain shown (N, C = ends). Roman numbers before positions name the chains, in order. [ ]: non-standard residue; d: D form. Actinocin(9to1) = Cc1c2oc3c(C)ccc(C(=O)[*:1])c3nc-2c(C(=O)[*:2])c(N)c1=O; NMeV = CN[C@H](C(=O)O)C(C)C; Sar = CNCC(=O)O
# System: HeLa
# Test: Confirmatory qHTS for gynecologic anti-cancer compounds from libraries of approved drugs and bioactive compounds; further: nearly all actives have a fitted effect of over 55% in size
# Settings: gynecologic cancer cell panel viability, ATPlite luminescence, 48 h; series mostly up to 57.6 µM
# Summary of the method: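 IC50 values derive from an ATPlite ATP-content luminescence assay following 48 h treatment at 37 C. Each compound ran as an 11-concentration, threefold series (57.5 uM to 0.977 nM); HEK 293T served as control line for selectivity index.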
# On the % scale 0 is the no-effect control and ±100 the full control effect; potency means the concentration at half of the fitted maximal effect.
Structure (SMILES),Potency,"activity change, negative = viability loss"
Nc1ccccc1NC(=O)c1ccc(CNC(=O)OCc2cccnc2)cc1,4.32 µM (active),
CC(=O)OC12COC1CC(O)C1(C)C(=O)C(O)C3=C(C)C(OC(=O)C(O)C(NC(=O)OC(C)(C)C)c4ccccc4)CC(O)(C(OC(=O)c4ccccc4)C21)C3(C)C (stereo unspecified),0.0097 µM (active),
Cc1cc(C(=O)N2CCN(c3cccc(Cl)c3)CC2)n(-c2ccccc2)n1,2.17 µM (active),
CC1=C(CO)C(=O)O[C@@H]([C@@H](C)[C@H]2CC[C@H]3[C@@H]4C[C@H]5O[C@]56[C@@H](O)C=CC(=O)[C@]6(C)[C@H]4CC[C@]23C)C1,2.11 µM (active),
OC[C@H]1O[C@@H](n2cnc3c(=S)nc[nH]c32)[C@H](O)[C@@H]1O,4.32 µM (active),
CC(C)n1c(/C=C/[C@@H](O)C[C@@H](O)CC(=O)O)c(-c2ccc(F)cc2)c2ccccc21,5.44 µM (active),
COCCOc1nc(-c2ccc(Cl)c(Cl)c2)n(-c2ccc(NC(=O)CCl)cc2)n1,24.3 µM (active),
Cn1cnc2c(F)c(Nc3ccc(Br)cc3Cl)c(C(=O)NOCCO)cc21,inactive,
Cc1cc(Nc2cc(N3CCN(C)CC3)nc(/C=C/c3ccccc3)n2)n[nH]1,1.72 µM (active),
NC(=O)c1cnc(-c2ccc(C3(N)CCC3)cc2)c(-c2ccccc2)c1,30.6 µM (active),
Nc1nccc(Oc2ccc(NC(=O)c3c[nH]cc(-c4ccc(F)cc4)c3=O)cc2F)c1Cl,6.85 µM (active),
CCc1c2c(nc3ccc(OC(=O)N4CCC(N5CCCCC5)CC4)cc13)-c1cc3c(c(=O)n1C2)COC(=O)[C@]3(O)CC,inactive,
O=c1[nH]c(=O)n([C@H]2C[C@H](O)[C@@H](CO)O2)cc1F,2.43 µM (active),
Nc1ccc(C(=O)Nc2cccc(-c3nc(N4CCOCC4)c4oc5ncccc5c4n3)c2)cn1,7.69 µM (active),
Cc1cnc(Nc2ccc(OCCN3CCCC3)cc2)nc1Nc1cccc(S(=O)(=O)NC(C)(C)C)c1,3.85 µM (active),
Nc1nc(Cl)nc2c1ncn2C1OC(CO)C(O)C1F (stereo unspecified),inactive,
CCCS(=O)c1ccc2nc(NC(=O)OC)[nH]c2c1 (stereo unspecified),24.3 µM (active),
Cc1cc(Nc2nc(N[C@@H](C)c3ncc(F)cn3)ncc2Cl)n[nH]1,0.968 µM (active),

Structure (SMILES),Potency,"activity change, negative = viability loss"
"Cc1c2oc3c(C)ccc(C(=O)N[C@@H]4C(=O)N[C@H](C(C)C)C(=O)N5CCC[C@H]5C(=O)N(C)CC(=O)N(C)[C@@H](C(C)C)C(=O)O[C@@H]4C)c3nc-2c(C(=O)N[C@@H]2C(=O)N[C@H](C(C)C)C(=O)N3CCC[C@H]3C(=O)N(C)CC(=O)N(C)[C@@H](C(C)C)C(=O)O[C@@H]2C)c(N)c1=O (I: T[dV]P[Sar][NMeV] / II: T[dV]P[Sar][NMeV]; ester I:1-I:C, II:1-II:C; linker I:N-II:N via Actinocin(9to1))",0.863 µM (active),
CC(C)C[C@H](NC(=O)[C@H](CCc1ccccc1)NC(=O)CN1CCOCC1)C(=O)N[C@@H](Cc1ccccc1)C(=O)N[C@@H](CC(C)C)C(=O)[C@@]1(C)CO1,10.9 µM (active),
CC[C@H](Nc1ncnc2nc[nH]c12)c1nc2cccc(F)c2c(=O)n1-c1ccccc1,,0.732% [at 10.7 µM] (inactive)
COc1cc(Nc2c(C#N)cnc3cc(OCCCN4CCN(C)CC4)c(OC)cc23)c(Cl)cc1Cl,27.3 µM (active),
Cn1cnc([N+](=O)[O-])c1Sc1ncnc2nc[nH]c12,4.85 µM (active),
CC(=O)c1cnc2ccc(-c3cc(Cl)c(O)c(Cl)c3)nc2c1NC1CCC(CN(C)C)CC1 (stereo unspecified),0.0993 µM (active),
COc1cc(C(=O)N2CCC(N3CCN(C)CC3)CC2)ccc1Nc1ncc2c(n1)N(C)c1ccccc1C(=O)N2C,17.2 µM (active),
Cc1nc(Nc2n[nH]c3c2CN(C(=O)NC(CN(C)C)c2ccccc2)C3(C)C)c2sccc2n1 (stereo unspecified),3.06 µM (active),
CCCCc1nc2cc(/C=C/C(=O)NO)ccc2n1CCN(CC)CC,1.72 µM (active),
Cc1c(NC(=O)OCC2COCCN2)cn2ncnc(Nc3ccc4c(cnn4Cc4cccc(F)c4)c3)c12 (stereo unspecified),34.3 µM (active),
CC(C)CC(=O)Nc1n[nH]c2c1CN(C(=O)C1CCN(C)CC1)C2(C)C,3.43 µM (active),
COc1cc2nccc(Oc3ccc(NC(=O)C4(C(=O)Nc5ccc(F)cc5)CC4)cc3)c2cc1OC,13.7 µM (active),
CN1C2CCC1CC(OC(=O)[C@H](CO)c1ccccc1)C2 (stereo partly specified),inactive,
Cc1csc(NC(=O)c2sc3nc4c(c(C(F)(F)F)c3c2N)CCC4)n1,1.93 µM (active),
CC(C)Oc1ccc2c(=O)c(-c3ccccc3)coc2c1,21.7 µM (active),
Cc1cc(CN2CCN(c3c(Br)cnc4nc(-c5ccc(N6CCN(C)CC6)cc5)[nH]c34)CC2)no1,3.06 µM (active),
C[C@]12CCC(=O)C=C1CC[C@@H]1[C@@H]2[C@@H](O)C[C@@]2(C)[C@H]1CC[C@]2(O)C(=O)CO,inactive,
CN(C[C@@H]1COCCO1)S(=O)(=O)Nc1ccc2ccc3ncc(-c4cnn(C)c4)cc3c(=O)c2c1,5.44 µM (active),
